Consider nine molecules from PubChem BioAssay.

The structures appear in SMILES notation. The source made the active and inactive calls.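 The calls were made as follows, unless noted: active = inhibition above 20% together with a positive visual image hit; inconclusive = visual image hit but inhibition not above 20%; inactive = no visual image hit.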

Experiment [1] can be described thus: inhibitors of TNFa-induced NFkB p65 translocation, primary screen, imaging, HUVEC, MLSMR starter and 10KST1 sets (AID 438).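 Also: compound added about 3h40 before a 20 min TNFalpha stimulation.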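 As to inhibition: signal is the nuclear over cytoplasmic p65 intensity ratio per well.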 The conditions noted are these: HUVEC TNFa-induced p65 nuclear translocation; cell count: measured here: nuclei count (cytotoxicity indicator), at 2.08 µM; inhibition: at 2 µM, stronger effect = higher value, 0% TNFa-plus-vehicle, 100% no-TNFa wells.

A short description of experiment [2]: reduction of polyQ htt aggregates in cells – imaging, exon1htt(103Q)mCFP cells, high-content imaging, primary screen (AID 483;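 active = visual image review flags a hit and inhibition of aggregation exceeds 20%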;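 also: compound exposure lasted 3 days before fixation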;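 as to nuclei count: percent of the per-plate median nuclei count of sample wells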). The note with it: exon1htt(103Q)mCFP cell line, aggregate imaging, at 2 µM; inhibition of aggregation: stronger effect = higher value; nuclei count: measured here: cell count, toxicity.
Experiment [3] can be described thus: endothelial E-selectin expression blockers – imaging, HUVEC, immunofluorescence, MLSMR starter and 10KST1 sets, primary screen (AID 487;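 active = visually confirmed hit in the image check and inhibition above 20%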;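 as to inhibition: signal is fraction of cell area covered by stained E-selectin grains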;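 as to nuclei count: 100% = median nuclei count of all wells on the same plate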). The conditions noted are these: HUVEC TNFalpha-induced E-selectin immunofluorescence imaging, at 2 µM; inhibition: stronger effect = higher value; nuclei count: measured here: cell number, toxicity.
Experiment [4] addresses Voltage-gated potassium channel subunit beta-2 (Rattus norvegicus) (UniProt P62483). Kind of experiment: inhibitors of rat Kvbeta2 reductase activity – biochemical, NADPH fluorescence, primary screen (AID 622;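 active = fluorescence slope higher than the sample average by over 3 SD, cut at about -0.22 in these data, passing the limit was not always enough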;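 also: slope of raw intensity against log time taken from 70 to 1610 s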). The note with it: recombinant KvBeta, 4-cyanobenzaldehyde reduction, at 10 µM, stronger effect = higher value.
Experiment [5] has the same target. The experiment in a line: enhancers of rat Kvbeta2 NADPH turnover – biochemical, NADPH fluorescence, primary screen (AID 623;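 active = NADPH fluorescence slope more negative than the mean of all samples by about 3 SD, 99.7% confidence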;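 also: fluorescence intensity change per second fitted from 20 to 320 s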). The note with it: Recombinant KvBeta, NADPH fluorescence decrease slope, 10 min; at 10 µM; stronger effect = lower value.
The target in experiment [6] is Alpha-2C adrenergic receptor (Homo sapiens) (UniProt P18825). The experiment in a line: compounds altering alpha2C-coupled GIRK flux – cell-based, HEK293 alpha2C/GIRK1/2, thallium flux, primary screen (AID 624;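 active = fluorescence slope after compound addition differing from the mean of all screened samples at 99.7% confidence, in either direction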;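 also: slope of fluorescence ratio to pre-addition baseline per second over 15 to 24 s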). The conditions noted are these: thallium flux BTC fluorescence, at 10 µM, actives lie on both sides.
Alpha-2C adrenergic receptor (Homo sapiens), sequence (P18825 whole entry, looked up): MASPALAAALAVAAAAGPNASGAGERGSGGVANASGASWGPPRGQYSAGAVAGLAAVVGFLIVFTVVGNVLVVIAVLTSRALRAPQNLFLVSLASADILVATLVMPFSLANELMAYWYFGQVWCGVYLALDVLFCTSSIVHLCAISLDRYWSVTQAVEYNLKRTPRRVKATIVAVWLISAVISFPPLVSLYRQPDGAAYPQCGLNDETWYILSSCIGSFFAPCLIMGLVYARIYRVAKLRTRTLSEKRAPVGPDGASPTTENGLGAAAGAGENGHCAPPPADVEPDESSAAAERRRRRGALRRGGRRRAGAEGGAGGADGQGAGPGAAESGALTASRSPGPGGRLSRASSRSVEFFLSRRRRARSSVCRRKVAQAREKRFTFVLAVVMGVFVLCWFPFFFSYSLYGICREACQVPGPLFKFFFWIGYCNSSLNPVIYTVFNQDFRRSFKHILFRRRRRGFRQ
The nature of experiment [7]: blockers of RIG-like receptor reporter activation – cell-based, Sendai virus stimulus, luciferase, 10K MLSCN set, TLR/RLR signaling modifier project, primary screen (AID 602276;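 active = inhibition at or above 50% at 10 µM; inactive = inhibition below 50%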;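 also: firefly luciferase from ISG56 promoter only with Renilla not read in this screen; 0% = Sendai virus plus DMSO and 100% = medium plus DMSO without virus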). The conditions noted are these: HEK293 RL24 IRF3 luciferase reporter, at 10 µM, stronger effect = higher value.
Experiment [8] in a line: TLR3 IRF3 reporter activation blockers – cell-based, poly I:C stimulus, luciferase, 10K MLSCN set, primary screen (AID 602277;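 active = inhibition of the reporter signal at or above 50%; inactive = inhibition below 50%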). The note with it: HEK293-TLR3 RL24 IRF3 luciferase reporter, at 10 µM, stronger effect = higher value.

Voltage-gated potassium channel subunit beta-2 (Rattus norvegicus), sequence (P62483 whole entry, looked up): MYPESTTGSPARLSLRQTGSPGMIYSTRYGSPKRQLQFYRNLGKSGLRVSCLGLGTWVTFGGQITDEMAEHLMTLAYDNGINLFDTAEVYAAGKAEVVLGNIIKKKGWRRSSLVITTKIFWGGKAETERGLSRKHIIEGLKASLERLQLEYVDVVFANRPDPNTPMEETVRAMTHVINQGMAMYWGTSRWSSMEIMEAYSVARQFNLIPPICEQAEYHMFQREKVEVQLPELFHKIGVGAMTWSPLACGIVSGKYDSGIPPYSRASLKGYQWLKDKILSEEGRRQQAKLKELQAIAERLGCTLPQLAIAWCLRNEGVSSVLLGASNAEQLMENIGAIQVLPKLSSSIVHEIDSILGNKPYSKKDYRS

For `Cc1noc(/C=C/N(C)C)c1S(=O)(=O)N1CCCC(C(=O)NCCC2=CCCCC2)C1` (centres undefined), the cell count in experiment [1] was 518. The inhibition was 0.9% (inactive) in experiment [1], -25.3% (inactive) in experiment [3], 1.59% (inactive) in experiment [7] and -0.365% (inactive) in experiment [8]. For the same molecule, the inhibition of aggregation in experiment [2] was -2.1% (inactive). The nuclei count turned out to be 105% in experiment [2] and 115% in experiment [3]. Further, the fluorescence slope in experiment [4] is -0.548 (inactive). Besides, in experiment [5], the NADPH fluorescence slope was -1.2e-05 (inactive). The slope in experiment [6] is 0.00579 (inactive).

Take `CC(=O)Nc1ccc(OC(=O)c2cccs2)cc1`: the cell count in experiment [1] came to 716. In addition, the inhibition in experiment [1] was 10.2% (inactive); in experiment [3], 27.9% (inactive); in experiment [7], 8.66% (inactive); in experiment [8], 20% (inactive). The inhibition of aggregation in experiment [2] was -5% (inactive). In addition, the nuclei count in experiment [2] came to 107%; in experiment [3] it was 94.2%. The fluorescence slope in experiment [4] is -0.473 (inactive). In addition, the NADPH fluorescence slope in experiment [5] is 5.9e-06 (inactive). Besides, the slope in experiment [6] was 0.00674 (inactive).

Take `COc1cccc(C2C(C(N)=O)=C(C)Nc3nc(-c4ccccc4Cl)nn32)c1` (centres undefined): in experiment [1], the cell count came out at 804. Moreover, the inhibition is -4% (inactive) in experiment [1], -48.3% (inactive) in experiment [3], 12.6% (inactive) in experiment [7] and 40.8% (inactive) in experiment [8]. In addition, in experiment [2], the inhibition of aggregation was -14.6% (inactive). Moreover, the nuclei count in experiment [2] came out at 93.9%; in experiment [3], 110%. The fluorescence slope in experiment [4] is -0.416 (inactive). In experiment [5], the NADPH fluorescence slope was -9.2e-05 (inactive). For the same molecule, the slope in experiment [6] is 0.00547 (inactive).

Consider `CCCCn1c2c(c3ccccc31)CCc1nonc1-2`, for which the cell count in experiment [1] stood at 664. Moreover, the inhibition is -4% (inactive) in experiment [1], -16.7% (inactive) in experiment [3], -16.3% (inactive) in experiment [7] and 13.4% (inactive) in experiment [8]. In addition, the inhibition of aggregation in experiment [2] was 8.5% (inactive). For the same molecule, the nuclei count in experiment [2] turned out to be 75.1%; in experiment [3], 100%. Moreover, the fluorescence slope in experiment [4] is -0.601 (inactive). Moreover, the NADPH fluorescence slope in experiment [5] is 4.9e-06 (inactive). In addition, the slope in experiment [6] is 0.00755 (inactive).

Take `CC(C)c1cc(C(=O)NCc2ccco2)no1`: the cell count in experiment [1] was determined as 788. For the same molecule, the inhibition is 3.7% (inactive) in experiment [1], -45.3% (inactive) in experiment [3], -22.8% (inactive) in experiment [7] and -50.6% (inactive) in experiment [8]. For the same molecule, the inhibition of aggregation in experiment [2] was -21.5% (inactive). The nuclei count came out at 104% in experiment [2] and 106% in experiment [3]. Further, the fluorescence slope in experiment [4] is -0.586 (inactive). Also, the NADPH fluorescence slope in experiment [5] is -2.6e-05 (inactive). Also, the slope in experiment [6] is 0.00624 (inactive).

As to `CCC(c1nnnn1Cc1ccco1)N(CCc1ccccc1)Cc1cc2cccc(C)c2[nH]c1=O` (centres undefined), in experiment [1], the cell count was 788. The inhibition is -8.4% (inactive) in experiment [1], -19.1% (inactive) in experiment [3], 25.2% (inactive) in experiment [7] and 31.5% (inactive) in experiment [8]. For the same molecule, the inhibition of aggregation in experiment [2] is -2.2% (inactive). The nuclei count worked out at 86.2% in experiment [2] and 110% in experiment [3]. In addition, in experiment [4], the fluorescence slope is -0.396 (inactive). Besides, the NADPH fluorescence slope in experiment [5] was -1.9e-05 (inactive). The slope in experiment [6] is 0.00487 (inactive).

For the molecule `O=C(CN1CCN(Cc2ccccc2F)C1=O)NCc1cccnc1`, the cell count in experiment [1] came out at 674. In addition, the inhibition in experiment [1] is -9.2% (inactive); in experiment [3], -69.2% (inactive); in experiment [7] it was 7.76% (inactive); in experiment [8], 7.56% (inactive). The inhibition of aggregation in experiment [2] was 18.1% (inactive). Moreover, the figures for the nuclei count in experiment [2] and in experiment [3] were 93.5% and 115%, respectively. Also, the fluorescence slope in experiment [4] was -0.502 (inactive). Moreover, the NADPH fluorescence slope in experiment [5] is 2.9e-05 (inactive). Also, in experiment [6], the slope was 0.00712 (inactive).

For the molecule `COCCn1c(SCC(=O)Nc2cccc(OC)c2)nnc1-c1ccc(Cl)cc1`, in experiment [1], the cell count worked out at 467. Also, the inhibition in experiment [1] was 6.7% (inactive); in experiment [3], -19.6% (inactive); in experiment [7] it was 16.4% (inactive); in experiment [8] it was 22.6% (inactive). For the same molecule, the inhibition of aggregation in experiment [2] was 8.5% (inactive). Besides, the nuclei count in experiment [2] came out at 94.1%; in experiment [3] it was 97.1%. In addition, the fluorescence slope in experiment [4] was -0.598 (inactive). Besides, in experiment [5], the NADPH fluorescence slope is -2.9e-05 (inactive). Further, the slope in experiment [6] was 0.00322 (inactive).

For `Cc1ccc2oc(C(=O)Nc3c(C)n(C)n(-c4ccccc4)c3=O)c(C)c2c1`, in experiment [1], the cell count amounted to 776. The inhibition in experiment [1] was -5% (inactive); in experiment [3], -37.6% (inactive); in experiment [7] it was -5.27% (inactive); in experiment [8], 7.35% (inactive). Further, the inhibition of aggregation in experiment [2] was -1.5% (inactive). The nuclei count in experiment [2] is 109%; in experiment [3], 108%. Besides, the fluorescence slope in experiment [4] was -0.616 (inactive). Further, the NADPH fluorescence slope in experiment [5] was -2.7e-05 (inactive). In addition, in experiment [6], the slope is 0.00692 (inactive).
